Test results: PubChem BioAssay AID1259421 (Broad Institute, 2018)
Where “and” joins values, the source holds several entries; their conditions need not be identical. Equal values may be shown once. The whole screen tested about 6,400 compounds, of which about 610 (9.5%) were called active. The sample holds actives, similar compounds and a random draw of the others, so the mix is not that of the screen. Rule as the data show it: active = activity change below about -70%; inconclusive = no clear call, values can overlap the other calls; inactive = above that. A structure can be active in one record and inactive in another.

Assay: Toxoplasma gondii ME49Luc growth in HeLa cells, luciferase, no IFN-y, primary screen (AID 1259421)
Settings: T. gondii ME49Luc in HeLa, 72 h, stronger effect = lower value, concentration not given here

Row | SMILES | activity change, negative = inhibition
1 | O=C(NCCCN1CCC2(CC1)OCc1ccccc12)[C@H]1CCCN1Cc1ccccc1 | 18.8% (inactive)
2 | COc1ncc(-c2ccc3nccc(-c4ccnnc4)c3c2)cc1NS(=O)(=O)c1ccc(F)cc1F | -79.5% (active)
3 | OC(CN1CCNCC1)Cn1c2ccc(Br)cc2c2cc(Br)ccc21 (configuration not stated) | -61.8% (inactive)
4 | Cn1ncc(Cl)c1-c1cc(C(=O)N[C@H](CN)Cc2cccc(F)c2)sc1Cl | -49.2% (inactive)
5 | C[C@@H]1O[C@@H](OC[C@H]2OC(Oc3c(-c4ccc(OCCO)c(OCCO)c4)oc4cc(OCCO)cc(O)c4c3=O)[C@H](O)[C@@H](O)[C@@H]2O)[C@H](O)[C@H](O)[C@H]1O (some centres not stated) | 0.547% (inactive)
6 | COc1ccc(C(=O)c2ccc(C)cc2)c(O)c1 | 154% (inactive) and 98.7% (inactive)
7 | CCc1ccc(OCc2ccccc2C(=O)Nc2ccc3nc(C)cc(N)c3c2)cc1 | -82.4% (active)
8 | Nc1c[n+](N2CCOCC2)no1 | 18.8% (inactive)
9 | O=C(O)c1ccc(NC2OCC(O)C(O)C2O)cc1 (configuration not stated) | 11.7% (inactive)
10 | c1ccc(Cn2c(N3CCNCC3)nc3ccccc32)cc1 | 6.11% (inactive)
11 | c1cncc(CN2CCC(n3ncc4c(N5CCOCC5)nc(-c5ccc6[nH]ccc6c5)nc43)CC2)c1 | -77.6% (active)
12 | CNC(=O)c1ccccc1Nc1nc(Nc2ccc3c(c2OC)CCC[C@H](N2CCN(CCO)CC2)C3)ncc1Cl | -74.8% (active)
13 | Cc1ccc(-c2cc(C(F)(F)F)nn2-c2ccc(S(N)(=O)=O)cc2)cc1 | 17% (inactive) and 0.0196% (inactive)
14 | NC(=NCCCCCCN=C(N)/N=C(\N)Nc1ccc(Cl)cc1)/N=C(\N)Nc1ccc(Cl)cc1 | -58% (inactive)
15 | O=C(Nc1c(-c2cccs2)nc2ccccn12)c1ccc(Cl)cc1 | 6.95% (inactive)
16 | CCOC(=O)[C@H](CCc1ccccc1)N[C@H](C)C(=O)N1C2CCCCC2C[C@H]1C(=O)O (some centres not stated) | 14.3% (inactive) and 13.5% (inactive)
17 | CC1(C)Oc2ccc(C#N)cc2C(N2CCCC2=O)C1O (configuration not stated) | 4.23% (inactive)
18 | N[C@H](C(=O)O)[C@H](O)c1ccc(O)c(O)c1 | -6.51% (inactive)
19 | CC(C)Oc1ccc(-c2cnc3c(-c4ccnc5ccccc45)cnn3c2)cc1 | -49.1% (inactive)
20 | Cc1ccc(C(=O)N(CCCN)[C@@H](c2nc3cc(Cl)ccc3c(=O)n2Cc2ccccc2)C(C)C)cc1 | -72.6% (active)
21 | CCCC[C@@H](CC)COC(=O)C(C#N)=C(c1ccccc1)c1ccccc1 | -53.6% (inactive)
22 | Cc1ccc2c(=O)c3ccccc3n(CCCN)c2c1C | -91.1% (active) and -77% (active)
23 | COc1ccc(/C=C/C(=O)c2ccc(O)cc2O)cc1 | 82.9% (inactive)
24 | Cc1ccccc1N=Nc1ccc(NC(=O)c2ccnn2C)c(C)c1 | -4.39% (inactive)
25 | Fc1ccc(-c2nc3n(c2-c2ccncc2)CCS3)cc1 | -79.8% (active)
26 | CCCCc1nc2cc(/C=C/C(=O)NO)ccc2n1CCN(CC)CC | -75.3% (active) and -94% (active)

Row | SMILES | activity change, negative = inhibition
27 | O=S1(=O)N[C@H]2CCCN2c2ccccc21 | 1.4% (inactive)
28 | O=C(Nc1ccccc1)NC1CC(C(=O)O)Nc2cc(Cl)cc(Cl)c21 (configuration not stated) | 13% (inactive)
29 | CC(=O)O[C@]1(C(C)=O)CC[C@H]2[C@@H]3C=CC4=CC(=O)CC[C@]4(C)[C@H]3CC[C@@]21C | 8.87% (inactive)
30 | CCOc1ccc2nc(SCCN3CCOCC3)[nH]c2c1 | 17.7% (inactive)
31 | COc1ccc(CCN(C)CCCN2CCc3cc(OC)c(OC)cc3CC2=O)cc1OC | 10.1% (inactive)
32 | CCCCCN=c1ccn(Cc2ccccc2)c2ccccc12 | -3.35% (inactive)
33 | COc1ccc(-c2cc(=O)c3c(O)c(OC)c(O[C@H]4O[C@H](CO[C@@H]5O[C@@H](C)[C@H](O)[C@@H](O)[C@H]5O)[C@@H](O)[C@H](O)[C@H]4O)cc3o2)cc1 | 15.1% (inactive)
34 | Cc1cc(Nc2cc(CN3CCOCC3)c3nc(C)c(Cc4ccc(Cl)cc4F)n3n2)n[nH]1 | -76.1% (active)
35 | CNC(=O)c1cc(Oc2ccc(NC(=O)Nc3ccc(Cl)c(C(F)(F)F)c3)cc2)ccn1 | -70.5% (active) and -84.5% (active)
36 | COc1c(C)c2c(c(O)c1C/C=C(\C)CCC(=O)OCCN1CCOCC1)C(=O)OC2 | -75.2% (active) and -92% (active)
37 | NS(=O)(=O)c1cc2c(cc1Cl)NC(CC1CCCC1)NS2(=O)=O (configuration not stated) | 18.7% (inactive)
38 | Cc1cccc(-c2[nH]ncc2-c2ccc3ncccc3n2)n1 | -16% (inactive)
39 | CCCN(CCc1cccs1)[C@H]1CCc2c(O)cccc2C1 | 10.9% (inactive)
40 | CNc1cc2ncnc(Nc3cccc(Br)c3)c2cc1N | -8.12% (inactive)
41 | c1ccc(-c2nn3c(c2-c2ccnc4cc(OCCN5CCOCC5)ccc24)CCC3)nc1 | -32.4% (inactive)
42 | O=c1cc(-c2ccc(O)cc2)oc2cc(O)ccc12 | 22.2% (inactive)
43 | CCN(CC)CC1CCCCN1CC(=O)N1c2ccccc2C(=O)Nc2cccnc21 (configuration not stated) | 5.74% (inactive) and 8.21% (inactive)
44 | O=C(NCCCCN1CCOCC1)c1cc2ccccc2o1 | 0.553% (inactive)
45 | CC1(C)O[C@@H]2CC3C4CCC5=CC(=O)C=C[C@]5(C)C4[C@@H](O)C[C@]3(C)[C@]2(C(=O)CO)O1 (some centres not stated) | 0.966% (inactive)
46 | CCCCC[C@@H](O)[C@H]1C(=O)O[C@H](C)[C@@H](O)/C=C/C=C/C=C/C=C/C=C(\C)[C@@H](O)C[C@H](O)C[C@H](O)C[C@H](O)C[C@H](O)C[C@H](O)C[C@@H]1O | 2.49% (inactive)
47 | O=C(Cc1ccccc1)NO | -1.4% (inactive)
48 | COC(=O)C[C@H]1C(C)(C)C(=O)[C@@H]2CC3=C(CC[C@]4(C)C3=CC(=O)O[C@H]4c3ccoc3)[C@@]1(C)C2=O | 16.4% (inactive)
49 | C1=C(CN2CCOCC2)COc2c1cccc2OCC1CNCCO1 (configuration not stated) | 2.39% (inactive)
50 | COCC1=C(C(=O)OC(C)OC(=O)OC(C)C)N2C(=O)[C@@H](NC(=O)/C(=N/OC)c3csc(N)n3)[C@H]2SC1 (some centres not stated) | -2.51% (inactive)
51 | CCCCCCCCCCCCCCCCCCCCCC(=O)Nc1ccn([C@@H]2O[C@H](CO)[C@@H](O)[C@@H]2O)c(=O)n1 | 8.14% (inactive)
52 | O=C(O)CCc1nc2ccccc2[nH]1 | 7.52% (inactive) and 21.6% (inactive)

Row | SMILES | activity change, negative = inhibition
53 | CC(=O)OCC(=O)[C@@]1(O)CCC2C3CCC4=CC(=O)CC[C@]4(C)C3=CC[C@@]21C (some centres not stated) | -0.754% (inactive)
54 | Cc1cc(-c2ncc(CC(=O)Nc3ccc(-c4cnccn4)cn3)cc2C)ccn1 | 5% (inactive)
55 | C[C@H]1O[C@@H](n2cc(F)c(=O)[nH]c2=O)[C@H](O)[C@@H]1O | -95% (active)
56 | COc1nccc(-c2c(-c3ccc(F)cc3)ncn2C2CCNCC2)n1 | -64.9% (inactive)
57 | C[N+](C)(C)CCOP(=O)(O)OC[C@H](O)CO | 7.52% (inactive)
58 | CCCS(=O)(=O)Nc1ccc(F)c(C(=O)c2c[nH]c3ncc(Cl)cc23)c1F | -26.4% (inactive)
59 | COc1ccc(Cc2cnc(N)nc2N)cc1OC | 9.87% (inactive)
60 | O=C(CO)C(O)C(O)C(O)CO (configuration not stated) | 2.77% (inactive)
61 | CCC(=O)OCC(=O)[C@@]1(OC(=O)CC)[C@@H](C)CC2C3CCC4=CC(=O)C=C[C@]4(C)C3(F)[C@@H](O)C[C@@]21C (some centres not stated) | -0.442% (inactive)
62 | CC(C)Oc1ccc2c(=O)cc(-c3ccccc3)oc2c1 | 458% (inactive)
63 | CC1CNc2c(cccc2S(=O)(=O)N[C@@H](CCCN=C(N)N)C(=O)N2CC[C@@H](C)C[C@@H]2C(=O)O)C1 (some centres not stated) | 9.02% (inactive)
64 | C=CC1=C(C(=O)O)N2C(=O)[C@@H](NC(=O)/C(=N/O)c3csc(N)n3)[C@H]2SC1 | 5.5% (inactive)
65 | C[C@]12CC[C@H]3[C@@H](CCC4=CC(=O)CC[C@@]43C)[C@@H]1CC[C@@H]2C(=O)CO | -83.1% (active)
66 | O=Nc1c(-c2c(O)[nH]c3ccccc23)[nH]c2ccccc12 | -74.5% (active)
67 | C#CCC(Cc1cnc2nc(N)nc(N)c2n1)c1ccc(C(=O)N[C@@H](CCC(=O)O)C(=O)O)cc1 (some centres not stated) | -66.9% (inactive)
68 | C=C1C(=C/C=C2\CCC[C@]3(C)[C@@H]([C@H](C)/C=C/[C@@H](O)C4CC4)CC[C@@H]23)C[C@@H](O)C[C@@H]1O | 12.8% (inactive)
69 | c1ccc(-c2[nH]ncc2-c2ccnc3ccccc23)nc1 | -65.8% (inactive) and -82.5% (active)
70 | Nc1ccncc1N | -3.18% (inactive)
71 | O=C(Oc1cccc2cccnc12)c1ccccc1 | 9.16% (inactive) and -0.158% (inactive)
72 | CC(C)CC(NC(=O)N1CCCCCC1)C(=O)NC(Cc1cn(C)c2ccccc12)C(=O)NC(Cc1ccccn1)C(=O)O (configuration not stated) | 5.64% (inactive)
73 | C#C[C@]1(O)CCC2C3CCc4cc(O)ccc4C3CC[C@@]21C (some centres not stated) | -81.3% (active)
74 | CCN(CC)C(=O)c1cccc(C)c1 | 17.6% (inactive) and -3.28% (inactive)
75 | COc1cc(O)cc([C@@H]2CC(=O)c3c(O)cc(O[C@@H]4O[C@H](CO)[C@@H](O)[C@H](O)[C@H]4O[C@@H]4O[C@@H](C)[C@H](O)[C@@H](O)[C@H]4O)cc3O2)c1 | 4.15% (inactive)
76 | CN(CCOc1ccc(CC(Nc2ccccc2C(=O)c2ccccc2)C(=O)O)cc1)c1ccccn1 (configuration not stated) | 1.37% (inactive)
77 | O=C(CCCc1ccc(-c2ccccc2F)cc1)Nc1ccc(O)cc1 | -67.6% (inactive) and -60.5% (inactive)
